PI5P4K alpha inh – blocks human PI5P4K alpha kinase activity; PI5P4Kalpha enzyme, ADP-Glo luminescence, 60 min; active compounds read low; max response, %; actives 1.2% (n = 330,000); active = max response of -50% or lower; inconclusive = between -30% and -50%; inactive = -30% or higher; also: value at the top dose of about 77 µM; % is scaled to controls: 0 for no effect and ±100 for the full control effect
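Human PI5P4Kalpha with substrate in 0.038 M HEPES pH 7.4, 0.28 mM EGTA, 0.1% CHAPS, 5% DMSO; reaction started with 5 microM ATP (final), 60 min at room temperature. ADP formed read by ADP-Glo luminescence.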
HP1b chromo inh – HP1-beta chromodomain-methylated histone interaction inhibition | Potency, µM (top dose mostly 114 µM), inactives show at the top dose activity change, negative = inhibition, usual class: inhibitors | AID 540317 | P83916 | actives 0.56% (n = 390,000) | AlphaScreen HP1-beta / biotin-H3K9me3 peptide binding; also: potency is read from the fitted curve at half-maximal effect; nearly all actives have a fitted effect of over 70% in size
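Compound inhibition of the preformed complex between 50 nM HP1-beta and 50 nM biotinylated H3K9me3 peptide was read by AlphaScreen. Buffer was PBS pH 7.4 with 0.01% Tween-20. Incubations ran 30 min at room temperature, with 10 ug/mL donor/acceptor beads.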
JMJD2A Tudor – blocks the human JMJD2A Tudor domain; AlphaScreen JMJD2A-Tudor / H3K4me3 peptide binding; actives 4.4% (n = 390,000); Potency, µM (top dose mostly 114 µM), for the others: at the highest dose activity change, negative = inhibition, hits mostly inhibitors; AID 504339; also: potency is read from the fitted curve at half-maximal effect; % is scaled to controls: 0 for no effect and ±100 for the full control effect; nearly all actives have a fitted effect of over 50% in size
Target sequence (O75164 whole entry, looked up, the tested form may be a part): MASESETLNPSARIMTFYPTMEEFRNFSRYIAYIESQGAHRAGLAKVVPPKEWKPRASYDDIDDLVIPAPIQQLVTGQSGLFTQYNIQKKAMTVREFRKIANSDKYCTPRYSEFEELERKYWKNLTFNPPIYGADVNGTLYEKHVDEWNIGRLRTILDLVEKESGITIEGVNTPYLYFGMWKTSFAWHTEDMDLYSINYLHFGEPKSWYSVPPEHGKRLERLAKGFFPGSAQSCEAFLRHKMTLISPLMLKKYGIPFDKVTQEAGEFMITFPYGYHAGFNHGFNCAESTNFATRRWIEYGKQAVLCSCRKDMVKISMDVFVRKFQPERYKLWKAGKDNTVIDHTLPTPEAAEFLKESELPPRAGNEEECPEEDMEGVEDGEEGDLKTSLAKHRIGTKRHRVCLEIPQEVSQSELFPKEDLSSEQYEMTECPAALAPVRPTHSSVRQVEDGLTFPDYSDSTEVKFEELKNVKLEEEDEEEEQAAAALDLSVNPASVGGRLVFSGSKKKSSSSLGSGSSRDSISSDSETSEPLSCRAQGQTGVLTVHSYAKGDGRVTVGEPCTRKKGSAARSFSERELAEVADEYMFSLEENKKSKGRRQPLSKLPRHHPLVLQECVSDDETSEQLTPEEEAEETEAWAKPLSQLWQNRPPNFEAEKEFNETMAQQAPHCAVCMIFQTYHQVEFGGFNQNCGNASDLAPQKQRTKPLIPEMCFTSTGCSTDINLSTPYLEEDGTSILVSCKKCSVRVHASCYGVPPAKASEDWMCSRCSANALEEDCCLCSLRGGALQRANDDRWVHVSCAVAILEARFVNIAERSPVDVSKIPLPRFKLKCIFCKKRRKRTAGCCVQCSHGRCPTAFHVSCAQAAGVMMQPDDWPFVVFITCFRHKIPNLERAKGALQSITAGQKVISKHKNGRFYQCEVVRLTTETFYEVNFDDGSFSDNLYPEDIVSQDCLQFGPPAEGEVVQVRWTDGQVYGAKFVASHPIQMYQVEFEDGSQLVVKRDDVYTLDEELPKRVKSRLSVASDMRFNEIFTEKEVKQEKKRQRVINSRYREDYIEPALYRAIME
BAZ2B inh – BAZ2B (human) inhibition. AlphaScreen BAZ2B-H3K14Ac peptide displacement. Q9UIF8. actives 4.4% (n = 360,000). Potency, µM (series often up to 114 µM), for inactives: top-dose activity change, negative = inhibition, usual class: inhibitors; also: potency is read from the fitted curve at half-maximal effect; % is scaled to controls: 0 for no effect and ±100 for the full control effect; nearly all actives have a fitted effect of over 60% in size
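Protein-peptide AlphaScreen: BAZ2B 50 nM, b-H3K14Ac 50 nM, 1x PBS pH 7.4 + 0.01% Tween-20. Preincubation 30 min RT; cpd 30 min RT (top 110 uM); beads 20 min RT, light-protected.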
G9a inh – inhibitors of human histone lysine methyltransferase G9a; G9a H3K9 monomethylation, AlphaScreen, 2 h; Q96KQ7; Potency, µM (top dose mostly 102 µM), for the others: top-dose activity, negative = inhibition, actives largely listed as inhibitors; actives 8.8% (n = 350,000); also: potency is read from the fitted curve at half-maximal effect; % is scaled to controls: 0 for no effect and ±100 for the full control effect; nearly all actives have a fitted effect of over 75% in size
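G9a (20 nM) was preincubated 15 min with compound, then reacted 2 h at room temperature with 500 nM biotin-H3K9 peptide and 20 µM SAM. Monomethyl-H3K9 detected by AlphaScreen using anti-H3K9me1 antibody.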
PLK1 PBD block – blocks phosphopeptide binding to human PLK1 polo-box domain; P53350; Plk1 PBD binding of FITC phosphopeptide, fluorescence polarization; Potency, µM, without a hit: max response, negative = inhibition, most hits filed as inhibitors; actives 2.8% (n = 360,000); AID 720504; also: potency is read from the fitted curve at half-maximal effect; series mostly up to about 57 µM; % is scaled to controls: 0 for no effect and ±100 for the full control effect; nearly all actives have a fitted effect of over 65% in size
Numbers without * were called inactive; u = inconclusive; x = no result shown; [ ] = another dose, or the depositor's remark. Only some compounds are listed: those with a hit (about 12% of all), similar ones and a draw of the others. Unless noted, calls follow the shape of the dose curve; as a rule, active = well fitted curve in the direction sought with a large enough effect; inconclusive = small, poorly fitted or top-dose-only effect, or another doubt; inactive = no such curve, though single readings can be large; an effect the other way counts as inactive or inconclusive.

SMILES	PI5P4K alpha inh	HP1b chromo inh	JMJD2A Tudor	BAZ2B inh	G9a inh	PLK1 PBD block
O=C(COC(=O)C1CC2CCCC(C1)C2=O)NNC(=O)c1ccc([N+](=O)[O-])cc1 (stereo unspecified)	1	35%	-12%	9%	11%[0.501 µM]	-5%
CN(Cc1ccc(OCC(O)CN2CCCCC2)cc1)Cc1ccnc2ccccc12 (stereo unspecified)	1	-1%	-31%	-27%	50µM*	-4%
COc1ccc(C(=O)NCCc2c[nH]c3ccc(OC)cc23)cc1	-3	-5%	-18%	u	-7%	3%
COc1cc(C(=S)N2CCCC2)ccc1OCc1ccc(C)cc1	-2	-5%	-28%	-36%	32µM*	u
CCn1c(=S)sc2c(=O)n(-c3ccccc3)c(SC)nc21	x	-11%	-23%	-7%	45µM*	-10%
O=C1NC(=O)C(c2ccccc2[N+](=O)[O-])=C1Nc1ccc(O)c(Cl)c1	u	-4%	u	50µM*	1.5µM*	-15%
N#Cc1cccc(-c2nc3cnc(Oc4cccc(Cl)c4)nc3n(C3CC3)c2=O)c1	x	x	x	x	-2%[0.501 µM]	x
Cc1[nH]n(C(N)=S)c(=O)c1N=Nc1cccc([N+](=O)[O-])c1C	-5	6%	u	u	56µM*	-7%
O=C(COC(=O)COc1cccc(C(F)(F)F)c1)Nc1ccc(N2CCOCC2)cc1	5	28%	-8%	-24%	-17%[12.7 µM]	2%
CCOC(=O)c1[nH]cnc1C(=O)O	-23	-9%	2µM*	20µM*	-93%[12.7 µM]	-11%
COc1ccccc1NC(=O)C1C2C=CC(O2)C1C(=O)O (stereo unspecified)	x	x	x	u	50µM*	x
CCC(=O)NCCCNc1nc2c(C)cccc2cc1C#N	-8	11%	-13%	0%	35µM*	-7%
CC(=O)Oc1ccc(/C=N/NS(=O)(=O)c2ccccc2)cc1	1	34%	-15%	-8%	8%[59 µM]	-1%
COCCn1c(=O)c(-c2cn(C)c3ccccc23)nc2cnc(Oc3cccc(Cl)c3)nc21	x	x	x	x	12%[0.501 µM]	x
CCOC(=O)c1c(/N=C/N(C)C)sc(/C=N/Nc2ccccc2)c1-c1ccc(Cl)cc1	2	-5%	u	-6%	u	30µM*
N#Cc1nc(Cc2cccc3ccccc23)oc1NCCN1CCCCC1	x	-10%	u	79µM*	u	-18%
Clc1ccc(-c2csc(=Nc3ccccc3)n2Cc2ccc3c(c2)OCO3)cc1	x	u	u	u	13µM*	x
CCCCOC(=O)/C=C\C(=O)NC(N)=O	16	11%	1%	-4%	45µM*	-9%
CCc1ccc(-c2nc(CN3CCCC(C(=O)O)C3)c(C)o2)cc1 (stereo unspecified)	4	30%	-19%	4%	u	-10%
COc1ccc(-c2nc(-c3ccccc3)ncc2S(C)(=O)=O)cc1	-10	7%	u	-4%	17%[12.7 µM]	27µM*
CCOc1ccccc1NC(=O)Nc1nnc(N2CCCC(C)C2)s1 (stereo unspecified)	x	72%	18%	-9%	5%[59 µM]	x
Cc1ccc2nsnc2c1NC(=O)COc1ccccc1F	3	30%	-3%	-19%	56µM*	-3%
N#C/C(C(=O)NCc1ccco1)=C1/SC=C(c2ccccc2)N1c1ccccc1	12	35%	-7%	-3%	16µM*	1%
CC1CCCC(C)N1C(=O)COC(=O)CSc1ccc(C(N)=O)cc1[N+](=O)[O-] (stereo unspecified)	-6	-4%	-22%	1%	45µM*	0%
O=C(Cc1ccccc1)Nc1ccc(N2CCCC2)cc1	-27	-6%	u	u	8.9µM*	-4%
O=[N+]([O-])c1ccccc1/C=C/C=N/n1c(-c2ccccc2)n[nH]c1=S	0	u	56µM*	u	3.2µM*	u
